This is a sample that favours compounds with a hit; in the whole collection about 1.2% have one here.
BRCA1 expr up: activators of BRCA1 expression; MCF7-BRCA1-FFLuc reporter, luminescence, 48 h; response scale: scaled: vehicle 0%, 10 µM genistein 100%; Potency, µM (top dose mostly 46.1 µM), inactives show top-dose activation, hits mostly activators; AID 624202; 1.1% of 380,000 active; further: potency means the concentration at half of the fitted maximal effect; nearly all actives have a fitted effect of over 80% in size
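Compounds are tested at multiple concentrations on MCF7 BRCA1-luciferase reporter cells seeded at 2000 per well; after 48 h, a single luminescence end-point is taken and curves fitted to the normalized data.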
Apoferritin bind: candidate novel general anesthetic via apoferritin binding. P02791. apoferritin/1-aminoanthracene competitive binding, fluorescence. Potency, µM (titrated, usually from 77.5 µM), inactives show top-dose activity change, negative = displacement, actives largely listed as inhibitors. 0.074% of 350,000 active. AID 485281; further: potency means the concentration at half of the fitted maximal effect; on the % scale 0 is the no-effect control and ±100 the full control effect; nearly all actives have a fitted effect of over 20% in size
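10 uM apoferritin + 50% sat. 1-AMA, PBS; cpd 10 min RT; Ex380/Em535 endpoint; normalized to free probe vs complex; 4-param Hill fit; propofol titration as pos. ctrl.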
ASM inhibitor: inhibitors of human secretory acid sphingomyelinase; placental ASM, HMU-PC fluorogenic substrate, 60 min; Potency, µM (titrated, usually from 57.5 µM), for inactives: at the top dose activity change, negative = inhibition, hits mostly inhibitors; 0.006% of 340,000 active; AID 504937; P17405; further: potency means the concentration at half of the fitted maximal effect
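Human placenta-derived ASM enzyme was preincubated with compound for 10 minutes at room temperature, then given fluorogenic substrate HMU-PC0 (9 uM final) for 60 minutes at 37 °C; a pH 10 stop preceded fluorescence reading at Ex 386/Em 447 nm.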
TSHR antagonist: antagonists of human thyroid stimulating hormone receptor; P16473; TSHR-expressing cells, TSH-stimulated cAMP HTRF, 2 h; active compounds read low; activity change, negative = inhibition, % at 11.5 µM; 0.2% of 330,000 active;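 active means activity change below a set negative limit, meaning inhibition stronger than a set level, cut at about -70% in these data; inconclusive means activity change between two set negative limits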; further: on the % scale 0 is the no-effect control and ±100 the full control effect
Target sequence (P16473 whole entry, looked up): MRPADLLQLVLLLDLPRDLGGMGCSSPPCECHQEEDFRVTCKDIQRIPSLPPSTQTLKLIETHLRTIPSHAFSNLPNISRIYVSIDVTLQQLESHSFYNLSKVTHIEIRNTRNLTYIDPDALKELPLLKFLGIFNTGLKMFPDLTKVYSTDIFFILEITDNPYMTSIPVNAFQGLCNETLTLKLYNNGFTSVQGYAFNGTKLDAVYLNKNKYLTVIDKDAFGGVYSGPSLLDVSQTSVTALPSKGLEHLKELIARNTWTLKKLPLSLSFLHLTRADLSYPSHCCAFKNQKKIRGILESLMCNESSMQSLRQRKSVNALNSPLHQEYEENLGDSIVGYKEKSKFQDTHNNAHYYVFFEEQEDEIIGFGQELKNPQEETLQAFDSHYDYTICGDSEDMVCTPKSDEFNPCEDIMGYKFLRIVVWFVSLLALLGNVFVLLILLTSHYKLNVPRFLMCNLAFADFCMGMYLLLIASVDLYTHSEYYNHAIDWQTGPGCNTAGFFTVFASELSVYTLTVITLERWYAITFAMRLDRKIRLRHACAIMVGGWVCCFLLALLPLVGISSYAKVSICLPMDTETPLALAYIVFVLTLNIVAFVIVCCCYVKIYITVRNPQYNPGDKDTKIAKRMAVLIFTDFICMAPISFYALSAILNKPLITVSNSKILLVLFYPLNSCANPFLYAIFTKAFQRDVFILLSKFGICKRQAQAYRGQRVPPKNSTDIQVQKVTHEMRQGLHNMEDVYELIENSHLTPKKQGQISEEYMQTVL
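Competitive HTRF cAMP read-out (cryptate anti-cAMP antibody, cAMP-d2; 30 min, room temperature) in freshly harvested TSHR cells. Compounds added before TSH at EC80 (4nM final), followed by 2 hours' incubation at 37 deg C.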
TSG101-PTAP inh: blocks PTAP/TSG101 interaction to inhibit HIV-1 budding | 340,000 tested, under 10 active | Q99816 | AID 493005 | Fluorescence polarization, FITC-PTAP peptide / Tsg101 binding | Potency, µM (top dose mostly 115 µM), for inactives: at the top dose activity change, negative = inhibition, most hits filed as inhibitors; active means well fitted inhibition curve with a large enough effect in the main read-out, with a control signal flat, not every such curve was filed as active; inconclusive means small, poorly fitted or top-dose-only effect, or effect the other way, or a change in a side signal; inactive means no such curve, though single readings can be large or run the other way; further: potency means the concentration at half of the fitted maximal effect; % of control where 0% means no effect
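FP read-out: FITC-PTAP peptide, 50 nM final, binding Tsg101 binding domain, 10 uM final; 20 min, r.t.; 10 mM HEPES pH 7.5, 0.15 M NaCl, 0.01% Tween 20, 3 mM EDTA, 0.1 mM TCEP.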
Starred values were filed as active, the others as inactive; i = inactive; ? = inconclusive; . = not tested or not shown; [ ] = another dose, or the depositor's remark. Unless noted, the call rests on the fitted dose curve; in most records, active means well fitted curve in the direction sought with a large enough effect; inconclusive means small, poorly fitted or top-dose-only effect, or another doubt; inactive means no such curve, though single readings can be large; an effect the other way counts as inactive or inconclusive.

SMILES	BRCA1 expr up	Apoferritin bind	ASM inhibitor	TSHR antagonist	TSG101-PTAP inh
N#Cc1ncc(Br)cn1	0%	.	.	.	.
CN[C@@H]1[C@H](O[C@@H]2O[C@H](C)[C@@](O)(CO)[C@H]2O[C@H]2[C@H](O)[C@H](O)[C@H](N=C(N)N)[C@@H](O)[C@@H]2N=C(N)N)O[C@@H](CO)[C@H](O)[C@H]1O	.	4%	.	.	.
Cc1cc(Cl)ccc1Nc1ncccc1C(N)=O	4.5µM*	?	-5%	11	-2%
Cc1ccc(NC(=O)c2nnn(-c3ccc4c(c3)OCCO4)c2N)cc1	5.6µM*	-11%	12%	-4	1%
COc1cc(NC(=O)CC(C)C)ccc1NC(=O)c1ccco1	7.9µM*	.	0%	.	1%
NC(=O)[C@H]1CCCN1C(=O)[C@H](Cc1cnc[nH]1)NC(=O)[C@@H]1CCC(=O)N1	.	8%	.	.	.
Cc1nnc(NC(=O)c2ccc3c(c2)NC(=O)CS3)s1	-1%	.	0%	-18	-7%
Nc1ccccc1SCc1csc(-c2ccc(Cl)cc2)n1	34%	-11%	-3%	-12	-3%
CCCCCC(=O)Nc1ccc2oc(-c3cncc(Br)c3)nc2c1	53%	-5%	29%	9	.
CC(C)N1CC(O)=C(c2nc3ccccc3[nH]2)C1=N	8.9µM*	-3%	3%	5	-1%
COc1ccc(C(=O)NCCSC2CCCCC2)cc1	1.8µM*	-21%	4%	-8	-4%
Cc1c(C(=O)N2CCc3ccccc3C2)oc2ccc(Br)cc12	80%	.	.	-9	-5%
O=C(COc1ccccc1)c1ccccc1	?	.	0%	.	-1%
COc1cc(Cl)ccc1OCc1cc(C(=O)N(C)C2CCOC2)no1 (stereo not given)	13µM*	-12%	-2%	1	-1%
CN1C2CC(OC(=O)C(CO)c3ccccc3)C[C@@H]1[C@H]1OC21 (stereo not given in full)	.	2%	.	.	.
CCCCCCCCCC[n+]1cc(Br)cc(Br)c1	-79%	.	.	.	.
Cc1ccc(-c2nc(-c3cccnc3)no2)c(C)c1	6.3µM*	-9%	2%	-3	-17%
CCCCCCCCCCCCCCCCCCOC[C@H](COP(=O)([O-])OCC[N+](C)(C)C)OC	.	-19%	.	-81*	.
CC(=O)Nc1cccc(-c2nnc(-c3ccccc3)o2)c1	6.3µM*	-2%	1%	-9	-5%
O=C(c1ccco1)N1CCN(C(=O)c2ccc(-c3ccccc3Cl)o2)CC1	8.9µM*	.	-1%	-10	-8%
CCCCCOc1ccc(NS(C)(=O)=O)cc1	11µM*	?	-2%	21	-1%
O=C1c2cccc3c([N+](=O)[O-])ccc(c23)C(=O)N1c1ccc(Cl)cn1	-91%	-13%	-8%	-89*	?
CSCCC(NC(=O)c1ccco1)C(=O)NC1CCC(C)CC1 (stereo not given)	3.5µM*	.	3%	34	1%
O=[N+]([O-])c1c(Nc2ccc(O)cc2)cc(Cl)c2nonc12	-93%	3%	-1%	-102*	-1%
CCN(CC)c1ccc(C(=O)Nc2ccccc2)cc1[N+](=O)[O-]	10µM*	-23%	-10%	-23	-3%
SMILES	BRCA1 expr up	Apoferritin bind	ASM inhibitor	TSHR antagonist	TSG101-PTAP inh
Cc1ccc(O)c(CNc2ccccn2)c1	16µM*	-23%	-1%	1	-5%
COC(=O)c1sc2nc(-c3ccco3)ccc2c1N	?	-1%	81%	-3	3%
O=C(NC1CCCCCCC1)c1cc(F)c(F)cc1Cl	1.8µM*	?	-4%	-3	-5%
CC(=O)N1N=C(c2ccc(Cl)cc2)CC1c1ccco1 (stereo not given)	52%	-5%	-1%	13	-10%
COc1ccccc1-c1csc(N2CCC(C(N)=O)CC2)n1	.	.	.	-14	.
Cc1nc(C#N)nc(Oc2ccccc2)c1Cl	0%	.	.	.	.
C/C(=N\NC(=O)c1ccc(F)cc1)c1ccc(NC(=O)Cc2ccccc2)cc1	65%	-6%	3%	-3	2%
Cc1ccc(NC(=O)Nc2ccc(F)c(Cl)c2)cc1	?	0%	-1%	-14	-1%
O=C(Cn1nc(-c2ccccc2)ccc1=O)NCc1ccc(F)cc1	54%	?	2%	-4	76%
O=C(NCC1CC1)c1cccc2c(-c3ccc(F)c(F)c3)coc12	3.5µM*	.	.	.	.
COc1ccc(C)c2sc(=NC(=O)c3ccc(C(C)=O)cc3)n(C)c12	0.79µM*	2%	15%	-8	-5%
CCC(NC(=O)Nc1nnc(C(F)(F)F)s1)(C(F)(F)F)C(F)(F)F	-85%	?	-4%	-87*	-4%
O=C(Cc1ccc(-c2ccccc2)cc1)NO	0%	.	.	.	.
COc1cccc(CNc2nc(Cl)nc3nc[nH]c23)c1	-7%	.	.	.	.
O=C(N/N=C/c1ccc2c(c1)OCO2)c1ccc(Br)o1	5.6µM*	5%	3%	1	-4%
Cc1ccc(CSC2=NS(=O)(=O)c3ccccc32)cc1	-19%	.	.	.	.
O=C(/C=C\c1ccco1)c1ccc(NC(=O)c2ccco2)cc1	1.8µM*	-16%	4%	15	0%
C=C1C=C(C(F)F)n2ncc(C(=O)NCc3ccccc3OC)c2N1	-4%	.	.	.	.
CCN(CC)/[N+]([O-])=N/Oc1ccc([N+](=O)[O-])cc1[N+](=O)[O-]	-1%	.	.	.	.
Cc1noc(C)c1-c1ccc2ncnc(NCc3cccn3C)c2c1	.	-5%	.	.	.
CN(C)S(=O)(=O)c1cccc(NC(=O)c2cc3ccccc3o2)c1	12%[1.84 µM]	?	-6%	-7	-4%
CCOc1ccccc1-c1nnc2n1N=C(c1cc(OC)ccc1OC)CS2	.	-20%	.	.	.
CCC1(c2ccccc2)NC(=O)NC1=O (stereo not given)	.	4%	.	.	.
C=CCn1c(C)nc2c(sc3nc4c(cc32)COC(C)(C)C4)c1=O	6.3µM*	-11%	-2%	-4	-6%
O=C(Nc1ccc2c(c1)CCC2)c1ccc(F)cc1	?	-9%	1%	-12	-1%
O=C(Nc1sc2c(c1C(=O)O)CCCC2)c1cccc(Cl)c1	11µM*	-3%	13%	-26	-9%
COc1cccc2cc(CC(=O)c3ccc(C)cc3C)c(=O)oc12	11µM*	0%	-8%	5	0%
CN(C)c1ccc(C(=C2c3ccccc3-c3ccccc32)c2ccc(N(C)C)cc2)cc1	18%	.	.	.	.
CC[C@]1(c2ccccc2)NC(=O)NC1=O	.	-1%	.	.	.
